PubChem BioAssay (NCI)
This is part of a sample that, as a whole, favours compounds with a hit. Of some 79,000 tested, about 15% had one in any assay. Unmarked numbers belong to inactive results. Activity calls are given as the source filed them. Rule as the data show it: active = growth inhibition above about 70%; inactive = the rest.

Tests used:
[1] = NCI Yeast Anticancer Drug Screen. Data for the rad50 strain (AID 155);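 also: 0% = growth of vehicle-only cultures of the same strain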; conditions: S. cerevisiae rad50 strain growth inhibition, hits give high values
Procedure, shortened: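 Readout: growth inhibition relative to vehicle-treated cultures. Compound exposure was carried out in a genetically defined yeast strain deficient in DNA damage repair.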

[2] = NCI Yeast Anticancer Drug Screen. Data for the mec2-1 strain (AID 157); conditions: S. cerevisiae mec2-1 strain, hits give high values
Procedure, shortened: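 mec2-1 yeast strain, carrying an alteration in DNA damage repair or cell cycle control, was exposed to compounds; growth inhibition was measured relative to vehicle-treated controls.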

[3] = NCI Yeast Anticancer Drug Screen. Data for the sgs1 mgt1 strain (AID 161);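 also: 0% = growth of cultures given vehicle only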; conditions: S. cerevisiae sgs1 mgt1 strain, hits give high values
Procedure, shortened: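 Percent growth inhibition was derived by comparing compound-exposed mutant yeast with vehicle-exposed cultures. The strain carries alterations in DNA damage repair.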

[4] = NCI Yeast Anticancer Drug Screen. Data for the cln2 rad14 strain (AID 165);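 also: 0% = growth equal to vehicle treated cultures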; conditions: S. cerevisiae cln2 rad14 strain, hits give high values
Procedure, shortened: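 Yeast carrying cln2 and rad14 alterations (cell cycle control and DNA damage repair) were exposed to compounds. Growth inhibition was measured against vehicle-treated controls.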

[5] = NCI Yeast Anticancer Drug Screen. Data for the bub3 strain (AID 167); conditions: S. cerevisiae bub3 mutant strain, hits give high values
Procedure, shortened: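 Readout: yeast growth inhibition, expressed relative to vehicle-only wells. The test organism is a mutant strain from a panel with lesions in DNA repair or checkpoint genes.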

[6] = NCI Yeast Anticancer Drug Screen. Data for the mlh1 rad18 strain (AID 175); conditions: S. cerevisiae mlh1 rad18 strain growth inhibition, hits give high values
Procedure, shortened: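 Growth inhibition of the yeast strain was measured after compound exposure and expressed relative to vehicle-treated controls. The strain carries defined defects in DNA damage repair.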

[7] = at 5.0 µM (retest, dose inferred, filed as 0.5)
[8] = at 50.0 µM (retest, dose inferred, filed as 5.0)

Compound	growth inhibition [1, 7] [%]	growth inhibition [1, 8]	growth inhibition ([1]; at 50.0 µM)	growth inhibition [2, 7] [%]	growth inhibition [2, 8]	growth inhibition ([2]; at 50.0 µM)	growth inhibition [3, 7] [%]	growth inhibition [3, 8]	growth inhibition ([3]; at 50.0 µM)	growth inhibition [4, 7] [%]	growth inhibition [4, 8]	growth inhibition ([4]; at 50.0 µM)	growth inhibition [5, 7] [%]	growth inhibition [5, 8]	growth inhibition ([5]; at 50.0 µM)	growth inhibition [6, 7]	growth inhibition [6, 8]	growth inhibition ([6]; at 50.0 µM)
NC(=O)c1ccccc1C(=O)O	-6	7%	12.9%	-5	-2%	1.85%	0	2%	-36.1%	2	1%	36.9%	2	9%	0.6%	-5%	5%	5.9%
c1ccc(CCNCc2ccco2)nc1	-2	-5%	42.5%	-7	-20%	0.6%	-7	-26%	-21.2%	-18	-91%	23.6%	3	-2%	-24.3%	-7%	-3%	7.7%
COC(=O)c1c[nH]c2ccc(Br)cc12	-3	23%	30.9%	8	43%	28.8%	-1	19%	31.8%	-9	-20%	44%	7	22%	68.5%	23%	40%	40.5%
CCOC(=O)C(=Cc1ccccc1)C(=O)OCC	20	92% (active)	73% (active)	20	91% (active)	88.8% (active)	9	92% (active)	92.6% (active)	13	78% (active)	69.5%	48	94% (active)	92.2% (active)	12%	94% (active)	93.3% (active)
Nc1ccc2ccccc2c1N=Cc1ccccc1[N+](=O)[O-]	-3	72% (active)	85.8% (active)	-10	90% (active)	29.8%	5	92% (active)	96.8% (active)	-9	54%	-40.1%	15	85% (active)	30.2%	11%	91% (active)	84.3% (active)
O=NN(CCCl)C(=O)NCCSSCCNC(=O)N(CCCl)N=O (tested in a mixture with another compound)	29	62%	36.1%	20	39%	38.6%	40	77% (active)	59.1%	14	29%	21.6%	30	38%	14.2%	73% (active)	96% (active)	72.1% (active)
CCCCC#CCCOC(=O)C#CCCCC	1	6%	30%	1	4%	28.2%	3	7%	-0.85%	8	9%	92% (active)	3	12%	-21.3%	0%	3%	3.25%
CC(C)CCCOC(=O)c1cc([N+](=O)[O-])cc([N+](=O)[O-])c1	12	30%	67.8%	2	27%	53.1%	5	51%	96% (active)	3	25%	54.2%	0	24%	72.6% (active)	3%	70% (active)	93.8% (active)
C/C(=N\NC(=S)N1CCCC1)c1nc2ncccc2[nH]1	-20	97% (active)	85.9% (active)	-3	94% (active)	84.8% (active)	-2	95% (active)	83.2% (active)	-38	97% (active)	81.7% (active)	-40	98% (active)	87% (active)	12%	97% (active)	82% (active)
O=[N+]([O-])c1ccc(CCCCc2ccc([N+](=O)[O-])cc2)cc1	-5	-8%	-6.1%	3	-18%	3%	2	-9%	-1.8%	-2	-10%	-59.9%	13	21%	7.35%	-10%	-16%	29%
